POLB inh – inhibitors of human DNA polymerase beta; AID 485314; hit rate 1.3% among 340,000; P06746; Pol beta primer extension/strand displacement, fluorescence kinetic; Potency, µM (titrated, usually from 114 µM), without a hit: at the highest dose activity change, negative = inhibition, actives largely listed as inhibitors; also: potency is read from the fitted curve at half-maximal effect; % is scaled to controls: 0 for no effect and ±100 for the full control effect
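10 nM enzyme + cpd, 15 min RT; start with substrate 50 nM final; read 0 min and after 10 min RT. Corrected, normalized data; 4-parameter Hill curve fit.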
Pol iota inh – blocks human DNA polymerase iota activity. Q9UNA4. Potency, µM (titrated, usually from 115 µM), without a hit: at the highest dose activity, negative = inhibition, most hits filed as inhibitors. hit rate 1% among 390,000. AID 588590. Pol iota fluorescent replication assay, 10 min; also: potency is read from the fitted curve at half-maximal effect
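Pol iota at 10 nM preincubated 15 min with compounds at room temperature; reaction started with fluorescent substrate, 50 nM final. Fluorescence read kinetically at 0 and 10 min; buffer-only wells as negative control.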
PI5P4K alpha inh – inhibitors of human PI5P4K alpha; PI5P4Kalpha enzyme, ADP-Glo luminescence, 60 min; stronger effect = lower value; max response, %; hit rate 1.2% among 330,000; AID 652105; active = max response of -50% or lower; inconclusive = between -30% and -50%; inactive = -30% or higher; also: value at the top dose of about 77 µM; % is scaled to controls: 0 for no effect and ±100 for the full control effect
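ADP-Glo luminescence end-point read after a 60 min room-temperature kinase reaction of PI5P4Kalpha plus substrate, initiated with ATP at 5 microM final. Buffer: 0.038 M HEPES pH 7.4, EGTA, 0.1% CHAPS, 5% DMSO.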
POLK inh – DNA polymerase kappa (human) inhibition; Q9UBT6; hit rate 0.53% among 400,000; purified Pol kappa, fluorescent DNA synthesis assay, 10 min; Potency, µM (titrated, usually from 107 µM), for inactives: at the highest dose activity, negative = inhibition, most hits filed as inhibitors; also: potency is read from the fitted curve at half-maximal effect; % is scaled to controls: 0 for no effect and ±100 for the full control effect
Target sequence (Q9UBT6 whole entry, looked up): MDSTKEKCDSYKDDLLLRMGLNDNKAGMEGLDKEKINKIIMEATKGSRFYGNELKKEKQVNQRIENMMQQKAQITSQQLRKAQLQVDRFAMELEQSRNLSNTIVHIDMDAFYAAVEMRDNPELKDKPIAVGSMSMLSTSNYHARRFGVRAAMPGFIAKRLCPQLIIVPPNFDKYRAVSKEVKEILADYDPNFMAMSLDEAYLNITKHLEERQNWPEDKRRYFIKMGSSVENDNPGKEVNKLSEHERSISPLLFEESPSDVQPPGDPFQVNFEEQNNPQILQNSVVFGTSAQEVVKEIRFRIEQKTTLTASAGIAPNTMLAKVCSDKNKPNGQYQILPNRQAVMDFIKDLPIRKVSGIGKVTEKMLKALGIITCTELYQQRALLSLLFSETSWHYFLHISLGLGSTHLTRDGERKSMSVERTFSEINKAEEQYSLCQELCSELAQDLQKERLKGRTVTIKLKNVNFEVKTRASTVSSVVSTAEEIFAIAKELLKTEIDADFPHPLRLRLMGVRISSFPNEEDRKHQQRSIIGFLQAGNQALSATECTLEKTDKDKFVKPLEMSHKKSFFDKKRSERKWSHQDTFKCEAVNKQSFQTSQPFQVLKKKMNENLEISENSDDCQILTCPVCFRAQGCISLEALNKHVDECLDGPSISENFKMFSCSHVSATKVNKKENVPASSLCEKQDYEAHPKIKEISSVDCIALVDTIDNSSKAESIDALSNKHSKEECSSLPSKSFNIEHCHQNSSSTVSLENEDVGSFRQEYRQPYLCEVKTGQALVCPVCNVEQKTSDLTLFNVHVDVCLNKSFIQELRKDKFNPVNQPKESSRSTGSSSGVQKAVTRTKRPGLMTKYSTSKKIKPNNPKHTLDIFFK
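10 nM Pol kappa preincubated 15 min at room temperature with compounds, then reaction started with substrate at 50 nM final. Fluorescence read kinetically at 0 and 10 min; buffer-only wells served as negative control.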
Pol eta inh – inhibitors of human DNA polymerase eta; Q9Y253; recombinant Pol eta, fluorescent DNA replication assay; Potency, µM (titrated, usually from 114 µM), without a hit: at the top dose activity change, negative = inhibition, hits mostly inhibitors; hit rate 1.2% among 390,000; also: potency is read from the fitted curve at half-maximal effect; % is scaled to controls: 0 for no effect and ±100 for the full control effect
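Fluorescent replication assay: 50 nM final substrate added after a 15 min room-temperature compound preincubation with 10 nM enzyme. Signal taken at 0 min and again at 10 min.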
12-LOX inh – ALOX12 (human) lipoxygenase inhibition; Potency, µM (titrated, usually from 108 µM), without a hit: at the top dose activity change, negative = inhibition, actives largely listed as inhibitors; hit rate 1.1% among 580,000; purified 12hLO, xylenol orange hydroperoxide absorbance; AID 1671190; P18054; also: potency is read from the fitted curve at half-maximal effect; % is scaled to controls: 0 for no effect and ±100 for the full control effect
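Hydroperoxide product was detected by ferrous iron/xylenol orange as the 573 to 405 nm absorbance ratio. Arachidonic acid at 40 uM (final) was turned over for 30 min at room temperature by 150 nM human 12hLO, pH 7.0 Hepes buffer, after 15 min compound preincubation.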
The depositor's hits bear a star; ? = inconclusive; · = no result given; [ ] = remark or other dose. The list is not random: actives were taken first. Their share in the collection is about 2.9%. Unless noted, calls follow the shape of the dose curve; as a rule, active = well fitted inhibition curve with a large enough effect; inconclusive = small, poorly fitted or top-dose-only effect, or another doubt; inactive = no such curve, though single readings can be large or run the other way.

SMILES	POLB inh	Pol iota inh	PI5P4K alpha inh	POLK inh	Pol eta inh	12-LOX inh
Cc1ccccc1/C=C1\Oc2ccccc2C1=O	·	-19.0%	24.9	7.4%	-12.4%	-5.9%
Nc1nonc1-c1nc2ccccc2n1CC(=O)Nc1ccccc1C(=O)O	-1.2%	8.0%	·	-15.0%	-6.1%	-10.5%
CCOc1ccc(N(C)c2ccc(/C=C3/SC(=S)NC3=O)cc2)cc1	?	?	-55.2*	-38.9%	-25.5%	-25.8%
N#CC1=C(N)OC2=C(CC/C2=C\c2ccc(F)cc2)C1c1ccc(F)cc1 (centres undefined)	-12.4%	·	·	·	·	·
Nc1nc(SCC(=O)Nc2ncc(Cl)cc2Cl)n[nH]1	·	79.4µM*	?	-41.1%	?	?
Cc1ccc(-c2nc(CC(=O)NCc3ccccc3F)cs2)o1	·	·	·	·	·	11.2µM*
CCCCOC(=O)C1=C(C)N(C)C(=O)NC1c1cc2c(cc1Br)OCO2 (centres undefined)	·	·	0.1	·	-12.5%	-1.1%
CN(C)C(=O)c1ccc(Cl)cc1NS(=O)(=O)c1cc(F)ccc1F	·	·	·	·	·	-28.2%
CN(C)c1ccc(N=Nc2ccc(S(N)(=O)=O)cc2)cc1	?	20µM*	-15.8	-36.0%	?	-26.5%
O=C(O)c1ccc2c(c1)S(=O)(=O)c1cc(N3CCN(c4ncccn4)CC3)ccc1C2=O	·	·	-56.9*	·	-5.3%	?
CCCCC(=O)N1CCC(c2nc3ccccc3o2)CC1	·	·	·	·	·	14.6%
N=C(N)c1ccc(/C=C/c2ccc(C(=N)N)cc2O)cc1	8.91µM*	35.5µM*	-19.1	?	-5.8%	0.0%
COCC1CN(C2CCC2)CC12CCN(C(=O)Cc1ccccc1OC)CC2 (centres undefined)	·	·	·	·	·	54.0%
COc1ccc(OC)c(N/C(C)=C/C(=O)c2ccccc2)c1	-2.2%	28.7%	-1.9	-20.8%	-8.2%	?
COc1ccc2cc(C(=O)NCC(C)N3CCCC3)c(C)nc2c1 (centres undefined)	·	·	·	·	·	9.9%
CC(C)CCOc1ccc(/C=C/c2nc3ccccc3s2)cc1	·	·	·	·	·	14.6%
O=C(COC(=O)C1CCCCC1C(=O)N1CCc2ccccc21)NCc1ccco1 (centres undefined)	31.6µM*	?	?	?	25.1µM*	?
CNC(=O)C1(N2CCC[C@H]2C(=O)N2CC[C@@H](O)C2)CCCCC1	·	·	·	·	·	10.0%[176 µM]
Oc1ccc2ccccc2c1N=Nc1ccc(F)cc1	-10.1%	-27.5%	0.2	-13.9%	-14.9%	0.0%
Cn1c(=O)c2c(ncn2CC(=O)OCC(=O)c2ccc(Cl)cc2)n(C)c1=O	·	-6.3%	0.6	-10.3%	-4.4%	?
CCOC(=O)C1(CCCc2ccccc2)CCN(C(=O)[C@@H]2C[C@@H](C)NC(=S)N2)CC1	3.6%	44.7%	-5.5	-9.5%	-3.6%	44.7µM*
Cc1nc2scc(-c3ccc(C(C)(C)C)cc3)c2c(=O)n1N	1.9%	?	-19.7	-24.6%	89.1µM*	-1.1%
CCOC(=O)C1C(c2ccccc2F)NC(=O)NC1(O)C(F)(F)F (centres undefined)	·	·	·	·	·	-16.7%
CCc1nnc(NS(=O)(=O)c2ccc(N/C=C(\C=O)c3nc4cc(Cl)ccc4o3)cc2)s1	?	-9.9%	-24.8	-20.9%	?	8.91µM*
Cc1ncc(CO)c2c1Oc1nc(-c3ccc(F)cc3)nc(SCc3ccc(F)cc3Cl)c1C2	50.1µM*	11.4%	·	-28.5%	-8.6%	-11.8%
SMILES	POLB inh	Pol iota inh	PI5P4K alpha inh	POLK inh	Pol eta inh	12-LOX inh
CC(C)c1nc2sc3c(=O)[nH]c(=S)[nH]c3c2c2c1CCCC2	26.2%	9.5%	-15.7	-0.9%	-18.5%	25.1µM*
COC(=O)c1ccccc1-c1ccc(C(c2c(C)[nH][nH]c2=O)c2c(C)[nH][nH]c2=O)o1	8.8%	7.94µM*	0.8	-7.1%	?	?
COc1ccc(Cn2c3nc4ccccc4nc3c3c(=O)n(Cc4ccco4)cnc32)cc1	35.5µM*	·	·	·	·	·
Cc1nc2c(C)c(C)c(C)c(C)c2nc1C	8.1%	58.2%	4.0	-2.7%	-18.9%	-30.7%
O=c1c2c(nc3cc(-c4cccc(Cl)c4)[nH]n13)CCC2	-2.2%	3.8%	·	0.0%	-2.7%	12.4%
COc1ccc(/C(=N/OC(=O)c2cc(Cl)ccc2OC)c2nccc3cc(OC)c(OC)cc23)cc1OC	·	·	·	·	·	6.3%
O=C(C=Cc1ccc(O)cc1)c1ccc(O)cc1O	·	·	·	·	·	7.94µM*
CC(C)C[C@H]1CCC[C@H](CC(C)C)[N+]1(C)C	·	·	·	·	·	14.1µM*
O=c1oc2ccccc2cc1-c1ccccc1	24.6%	0.9%	2.9	2.6%	-6.4%	2.4%
COC(=O)C1=CO[C@@H](O[C@@H]2OC(CO)[C@@H](O)[C@@H](O)[C@@H]2O)C2C1CC[C@]2(C)O (some centres undefined)	·	21.8%	10.7	-1.8%	-15.6%	-2.7%
Cc1oc(C)c2c(=O)cc(-c3ccc4c(c3)OCO4)cc(OC(=O)c3ccccc3Cl)c12	17.8µM*	79.4µM*	·	?	?	?
Nc1c(F)cc(F)cc1-c1ccccc1	·	·	·	·	·	8.5%
COC(=O)C1=C(C)N(CCCC(=O)O)C(=O)NC1c1ccccc1OS(=O)(=O)c1ccccc1[N+](=O)[O-] (centres undefined)	·	-21.6%	-83.9*	-1.3%	1.1%	-23.0%
O=C(CSc1nnc(-c2cccnc2)n1Cc1ccco1)N1c2ccccc2Sc2ccccc21	?	-1.2%	·	-5.1%	-3.2%	31.6µM*
Cc1cc(=O)c2cc3nc(-c4cccnc4)oc3c(Br)c2o1	39.8µM*	·	·	·	·	·
O=C(CCC(=O)N1CCN(c2ccc(F)cc2)CC1)c1ccc(F)cc1	7.5%	-2.0%	-1.1	-4.8%	-1.8%	-12.3%
